Measurements published in article PMC13541613, “GHT-SELEX demonstrates unexpectedly high intrinsic sequence specificity and complex DNA binding of many human transcription factors”.

How the values were obtained:
Assay in all cases: HT-SELEX; 20 mM HEPES pH 7, 140 mM KCl, 5 mM NaCl, 1 mM K2HPO4, 2 mM MgSO4, 100 uM EGTA, ZnSO4, 0.1% Tween20; room temperature, 1 h; high values mean tight binding
Conditions in all cases: protein: ivt; tags: eGFP (N-terminal); dsDNA, one strand shown
ZNF721 full-length = ZNF721 full-length (Homo sapiens, UniProt Q8TF20-2 1-923)
Outline: (§1)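 In HEPES/KCl low-stringency buffer with Tween20, a bead-immobilised tagged transcription factor (full-length or DNA-binding-domain fragment, from HEK293 lysate or cell-free extract) was incubated with a randomized 40-base DNA library for 1 h at room temperature. DNA retained after washing was heat-eluted, amplified by PCR over successive cycles and Illumina-sequenced, giving ~3 million 60 bp reads per sample. The reported binding signal, a relative k-mer count in those selected reads, rises with tighter binding.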

ZNF721 DBD1 = ZNF721 DBD1 (Homo sapiens, UniProt Q8TF20-2 29-461)
Outline: as §1

ZNF721 DBD2 = ZNF721 DBD2 (Homo sapiens, UniProt Q8TF20-2 395-923)
Outline: as §1

Chain of ZNF721 DBD1 (Q8TF20 17-449): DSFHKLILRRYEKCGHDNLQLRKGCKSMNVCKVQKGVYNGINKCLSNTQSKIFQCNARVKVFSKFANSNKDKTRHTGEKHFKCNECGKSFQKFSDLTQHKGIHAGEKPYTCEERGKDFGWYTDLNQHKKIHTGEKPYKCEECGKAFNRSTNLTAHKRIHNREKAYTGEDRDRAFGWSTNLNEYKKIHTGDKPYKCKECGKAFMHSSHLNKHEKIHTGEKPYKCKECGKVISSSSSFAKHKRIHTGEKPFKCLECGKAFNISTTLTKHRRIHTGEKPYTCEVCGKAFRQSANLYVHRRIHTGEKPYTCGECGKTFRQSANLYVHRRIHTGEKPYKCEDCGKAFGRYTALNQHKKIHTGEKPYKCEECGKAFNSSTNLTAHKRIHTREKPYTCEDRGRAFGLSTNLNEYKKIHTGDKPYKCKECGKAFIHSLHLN
Chain of ZNF721 full-length (Q8TF20 other isoform, or with tags, fused parts or gaps): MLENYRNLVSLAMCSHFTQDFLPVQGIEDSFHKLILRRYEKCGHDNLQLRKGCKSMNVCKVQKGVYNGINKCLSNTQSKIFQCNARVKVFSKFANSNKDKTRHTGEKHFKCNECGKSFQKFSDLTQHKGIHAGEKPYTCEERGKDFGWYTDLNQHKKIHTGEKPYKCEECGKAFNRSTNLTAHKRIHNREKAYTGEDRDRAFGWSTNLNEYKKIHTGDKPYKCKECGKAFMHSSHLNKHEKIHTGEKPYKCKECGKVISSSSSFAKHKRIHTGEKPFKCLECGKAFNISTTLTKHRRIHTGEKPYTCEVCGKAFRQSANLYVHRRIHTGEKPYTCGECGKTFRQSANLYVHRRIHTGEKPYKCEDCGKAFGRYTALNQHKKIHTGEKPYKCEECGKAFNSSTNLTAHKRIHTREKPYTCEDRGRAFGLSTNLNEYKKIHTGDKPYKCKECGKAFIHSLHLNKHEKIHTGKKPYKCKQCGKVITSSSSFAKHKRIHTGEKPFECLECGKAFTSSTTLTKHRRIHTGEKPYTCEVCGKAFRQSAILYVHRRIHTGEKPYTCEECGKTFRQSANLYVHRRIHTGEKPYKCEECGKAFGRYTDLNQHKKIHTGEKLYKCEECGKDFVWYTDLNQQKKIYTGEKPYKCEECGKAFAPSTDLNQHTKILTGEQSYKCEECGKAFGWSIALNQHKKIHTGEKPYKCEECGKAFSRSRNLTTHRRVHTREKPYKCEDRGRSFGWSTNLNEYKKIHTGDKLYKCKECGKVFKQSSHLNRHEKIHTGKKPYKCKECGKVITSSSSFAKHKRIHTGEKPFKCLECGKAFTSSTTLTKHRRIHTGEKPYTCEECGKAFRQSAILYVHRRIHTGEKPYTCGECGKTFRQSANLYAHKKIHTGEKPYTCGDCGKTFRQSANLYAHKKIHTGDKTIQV
Chain of ZNF721 DBD2 (Q8TF20 383-911): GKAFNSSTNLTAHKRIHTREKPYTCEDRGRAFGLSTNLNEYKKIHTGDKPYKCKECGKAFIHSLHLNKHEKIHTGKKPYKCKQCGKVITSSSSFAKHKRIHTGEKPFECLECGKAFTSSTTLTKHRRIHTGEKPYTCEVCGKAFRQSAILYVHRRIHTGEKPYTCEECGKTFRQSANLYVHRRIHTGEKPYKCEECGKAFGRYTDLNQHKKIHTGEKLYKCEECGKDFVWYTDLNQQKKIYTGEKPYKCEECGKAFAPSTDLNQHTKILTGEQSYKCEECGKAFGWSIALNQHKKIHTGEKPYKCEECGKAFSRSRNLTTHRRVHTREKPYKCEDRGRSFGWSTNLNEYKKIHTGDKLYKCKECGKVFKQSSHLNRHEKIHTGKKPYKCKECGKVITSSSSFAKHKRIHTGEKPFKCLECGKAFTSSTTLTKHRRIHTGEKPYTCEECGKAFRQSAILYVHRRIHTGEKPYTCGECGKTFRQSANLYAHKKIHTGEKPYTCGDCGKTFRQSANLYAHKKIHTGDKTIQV

Sequence | binding signal (ZNF721 full-length) [relative 10-mer count] | binding signal (ZNF721 DBD1) [relative 10-mer count] | binding signal (ZNF721 DBD2) [relative 10-mer count]
CCAAAAAACA | 0.16 | 0.00174 | 0.185
CCCCTTCCCC | 0.162 | 0.00702 | 0.00192
AAAAAGGCAT | 0.188 | 0.00266 | 0.155
ACCCCCGCCC | 0.173 | 0.00619 | 0.00348
CCCCAACACC | 0.114 | 0.00417 | 0.00324
CTACCCCCCC | 0.105 | 0.00427 | 0.00312
CAAAACAGCA | 0.21 | 0.00119 | 0.205
CCGTCCCACC | 0.123 | 0.00546 | 0.00312
ACCAAAAAAA | 0.128 | 0.00904 | 0.0723
AAAAGGCATA | 0.133 | 0.00161 | 0.116
AAAAAAAAAC | 0.134 | 0.00229 | 0.0808
CCCACCCGCA | 0.109 | 0.00316 | 0.00563
CCCTCCCCCA | 0.192 | 0.00881 | 0.00839
GCCCCACCGC | 0.104 | 0.00271 | 0.00407
CCCTCGCCCC | 0.167 | 0.00702 | 0.00336
CCCCCCCACG | 0.116 | 0.00399 | 0.00443
CCCCCCGACC | 0.147 | 0.00482 | 0.00288
AAAAAAGCAT | 0.343 | 0.0588 | 0.067
CCCATCCACC | 0.103 | 0.00569 | 0.00827
CAACCCCCAC | 0.108 | 0.00417 | 0.00216
AGCATGACCA | 0.152 | 0.00431 | 0.236
CCCCTCCGCC | 0.167 | 0.00766 | 0.003
CCCCACCCCA | 0.297 | 0.0112 | 0.00288
CCCCCCCACC | 0.358 | 0.0144 | 0.00791
ACACTTCATA | 0.548 | 0.649 | 0.00144
AAAGAAGCGT | 0.12 | 0.0739 | 0.00348
CCCTCCACCC | 0.321 | 0.0139 | 0.00731
